High-throughput results deposited in PubChem by several laboratories.
Most compounds without a hit are left out; they make up all but 3.5% or so of the library.
Mtb FBA inh: Mtb fructose-bisphosphate aldolase inhibition. inhibition, % at 1 µM. P9WQA3. 360,000 compounds, 2.3% hits. purified M. tuberculosis FBA, fluorescence read-out;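 further: 0% = vehicle and 100% = reference inhibitor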
GDH-TPI counter-1: inhibits GDH-TPI coupling enzymes, artifact for Mtb FBA screen. inhibition, % at 4.8 µM. 360,000 compounds, 1.2% hits. GDH-TPI coupled enzyme counterscreen, NADH absorbance; in the data active means inhibition above about 30%;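 further: 0% = DMSO wells and 100% = wells lacking the enzyme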
Mtb UGM inh: blocks M. tuberculosis UGM enzyme; purified UGM, fluorescence polarization probe displacement; inhibition, % at 10 µM; 320,000 compounds, 0.06% hits; AID 504406; in the data active means inhibition above about 10%, passing the limit was not always enough; inconclusive means no clear call, values can overlap the other calls
FadD28 FP inh: inhibitors of Mycobacterium tuberculosis FadD28 bisubstrate binding; 360,000 compounds, 0.22% hits; inhibition, % at 12.5 µM; FadD28 bisubstrate probe binding, fluorescence polarization; AID 588549; in the data active means inhibition above about 8.5%, passing the limit was not always enough; inconclusive means no clear call, values can overlap the other calls
Mtb hypoxia inh: reduces hypoxia-regulated biosensor signal in M. tuberculosis | M. tuberculosis hypoxia-regulated fluorescent reporter, fluorescence | fluorescence inhibition, % (no concentration beside the values) | 300,000 compounds, 0.1% hits | AID 1159583; in the data active means fluorescence inhibition mostly above about 23%, no sharp cut-off; inactive means mostly below about 17%
Rv3671c inh: inhibits the M. tuberculosis serine protease Rv3671c; inhibition, % at 5.96 µM; P9WHR9; 320,000 compounds, 0.048% hits; in the data active means inhibition above about 38%;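 further: extracellular domain of Rv3671c used as enzyme; 0% = enzyme with DMSO and 100% = no enzyme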
Target sequence (P9WHR9 whole entry, looked up, the tested form may be a part): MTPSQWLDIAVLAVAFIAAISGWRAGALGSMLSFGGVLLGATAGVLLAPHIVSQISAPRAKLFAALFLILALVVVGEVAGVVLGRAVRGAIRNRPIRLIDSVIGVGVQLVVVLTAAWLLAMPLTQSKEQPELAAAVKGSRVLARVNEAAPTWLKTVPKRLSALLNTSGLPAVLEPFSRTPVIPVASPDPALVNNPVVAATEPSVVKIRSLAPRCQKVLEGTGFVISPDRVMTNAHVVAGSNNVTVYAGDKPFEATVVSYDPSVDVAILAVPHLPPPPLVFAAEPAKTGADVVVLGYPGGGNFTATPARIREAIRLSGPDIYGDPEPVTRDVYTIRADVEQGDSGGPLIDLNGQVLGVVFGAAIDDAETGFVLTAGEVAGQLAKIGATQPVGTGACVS
Mtb FBA confirm: Mtb FBA inhibition, confirmed; purified M. tuberculosis FBA, fluorescence read-out; shares compounds with Mtb FBA inh; 5,600 compounds, 78% hits; inhibition, % at 1 µM;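 further: 0% = vehicle wells and 100% = reference inhibitor wells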
GDH-TPI counter-2: GDH-TPI inhibition counter-screen for FBA inhibitors | GDH-TPI coupled enzyme counterscreen, fluorescence | 5,600 compounds, 81% hits | inhibition, % at 1 µM | shares compounds with Mtb FBA inh | AID 652141; in the data active means inhibition above about 10%
Active calls of the source: *. Unless noted, no stated cut-off is given here; in the data, active means inhibition above about 27%; inactive means the rest.

Results for NC(=O)NN=Cc1ccc(-n2nncc2-c2ccc(Cl)cc2)cc1 ?
Mtb hypoxia inh: -8

What do the screens show for `COC(=O)c1ccc(C(=O)OC)c(NC(=S)N2CCN(C)CC2)c1`?
Mtb FBA inh: 33*; GDH-TPI counter-1: 9; Mtb UGM inh: 0; FadD28 FP inh: -1; Mtb hypoxia inh: -6; Rv3671c inh: 7; Mtb FBA confirm: 198*; GDH-TPI counter-2: 174*

What do the screens show for `Cn1c(=O)c2cc(NC(=O)NCc3ccc(F)cc3)ccc2n1Cc1cccc(C(F)(F)F)c1`?
Mtb FBA inh: 98*; GDH-TPI counter-1: 6; FadD28 FP inh: -1; Mtb FBA confirm: 152*; GDH-TPI counter-2: 139*

How did CCC1(O)C(=O)OCc2c1cc1n(c2=O)Cc2cc3cc(O)ccc3nc2-1 (centres undefined) do in these assays?
Mtb FBA inh: 29*; GDH-TPI counter-1: 27; FadD28 FP inh: -3; Mtb FBA confirm: 133*; GDH-TPI counter-2: 120*

Results for O=[N+]([O-])c1ccc2c(c1)S(=O)c1ccccc1-2 (centres undefined) ?
Mtb FBA inh: 27*; GDH-TPI counter-1: 26; Mtb UGM inh: 0; FadD28 FP inh: -2; Mtb hypoxia inh: 9; Rv3671c inh: 7; Mtb FBA confirm: 147*; GDH-TPI counter-2: 110*

Results for CCCc1c(O)c2ccccc2[nH]c1=O ?
Mtb FBA inh: 30*; GDH-TPI counter-1: -9; Mtb UGM inh: 0; FadD28 FP inh: -1; Mtb hypoxia inh: 6; Rv3671c inh: -2; Mtb FBA confirm: 50*; GDH-TPI counter-2: 42*

Results for CC(=O)Oc1ccc2c(C)c(CC(=O)N3CCN(C(=O)C4COc5ccccc5O4)CC3)c(=O)oc2c1C (centres undefined) ?
Mtb FBA inh: 44*; GDH-TPI counter-1: 2; Mtb UGM inh: 0; FadD28 FP inh: 0; Mtb hypoxia inh: 1; Rv3671c inh: -2; Mtb FBA confirm: 3; GDH-TPI counter-2: -3

Results for O=C(O)c1ccc(C=NNc2ccccn2)cc1 ?
Mtb hypoxia inh: 17

Results for O=C1C=C(c2cccc(CO)c2)CC(c2ccc(F)cc2)C1 (centres undefined) ?
Mtb hypoxia inh: 16

What do the screens show for `Cc1nc2c(=O)n(C)c(=O)[nH]c2n1Cc1ccccc1`?
Mtb FBA inh: 16; GDH-TPI counter-1: 8; Mtb UGM inh: 0; FadD28 FP inh: 1; Mtb hypoxia inh: 8; Rv3671c inh: 2

Results for CC1CN(C(C)CO)C(=O)c2cccc(NC(=O)c3cnccn3)c2OC1CN(C)S(=O)(=O)c1ccc(F)cc1 (centres undefined) ?
Mtb hypoxia inh: 6

What do the screens show for `Cc1ccc(C=NNC(=O)Cc2ccc(Cl)cc2)c(O)c1`?
Mtb hypoxia inh: 11

Results for COc1ccc(-c2c3c(=O)n(C)c(=O)n(C)c3cn2-c2ccccc2)cc1 ?
Mtb FBA inh: 4; GDH-TPI counter-1: 8; Mtb UGM inh: 0; FadD28 FP inh: 0; Rv3671c inh: 9

What do the screens show for `Cc1cccc(C=NNC(=O)Cn2nnnc2N)n1`?
Mtb hypoxia inh: -10

What do the screens show for `O=C(c1ccc2nc3ccccc3c(=O)n2c1)N1CCN(Cc2ccc3c(c2)OCO3)CC1`?
Mtb FBA inh: 69*; GDH-TPI counter-1: 4; Mtb UGM inh: -1; FadD28 FP inh: -3; Mtb hypoxia inh: 6; Rv3671c inh: -9; Mtb FBA confirm: -4; GDH-TPI counter-2: -10

Results for NC(=O)C1=CC(c2ccc(C(F)(F)F)cc2)CC(OCCCCO)O1 (centres undefined) ?
Mtb hypoxia inh: 9

What do the screens show for `O=C(CC1CC=CCCCC(=O)OC(c2ccccc2)CNC1=O)NC(CO)Cc1ccccc1` (centres undefined)?
Mtb hypoxia inh: -5

What do the screens show for `CCCCc1cc(=O)oc2cc(C)cc(OCC(=O)N3CCC(C(=O)O)(c4ccccc4)CC3)c12`?
Mtb FBA inh: 62*; GDH-TPI counter-1: 10; Mtb UGM inh: 0; FadD28 FP inh: -3; Rv3671c inh: 6; Mtb FBA confirm: 52*; GDH-TPI counter-2: 34*

What do the screens show for `CCOC(=O)Nc1ccc2nc(-c3cscn3)[nH]c2c1`?
Mtb FBA inh: 28*; GDH-TPI counter-1: 19; FadD28 FP inh: 0; Mtb FBA confirm: 51*; GDH-TPI counter-2: 38*

How did COc1cc2[nH]c3c(=O)n(CCN4CCCCC4)cnc3c2cc1OC do in these assays?
Mtb FBA inh: 41*; GDH-TPI counter-1: 24; Mtb UGM inh: 0; FadD28 FP inh: -1; Rv3671c inh: 5; Mtb FBA confirm: 107*; GDH-TPI counter-2: 92*

What do the screens show for `N#Cc1ccccc1OCC(=O)OCC(=O)N1CCN(C(=O)c2ccco2)CC1`?
Mtb FBA inh: 74*; GDH-TPI counter-1: 14; Mtb UGM inh: -2; FadD28 FP inh: -1; Mtb hypoxia inh: 10; Rv3671c inh: -2; Mtb FBA confirm: 170*; GDH-TPI counter-2: 147*

Results for CC(=O)COc1ccc2c3c(c(=O)oc2c1)CCCC3 ?
Mtb FBA inh: 70*; GDH-TPI counter-1: 3; Mtb UGM inh: -1; FadD28 FP inh: -5; Mtb hypoxia inh: 13; Rv3671c inh: 1; Mtb FBA confirm: 33*; GDH-TPI counter-2: 35*

Results for COc1cc(OC)cc(C(=O)N2CCCC(c3nc(-c4ccc(C)o4)no3)C2)c1 (centres undefined) ?
Mtb FBA inh: 31*; GDH-TPI counter-1: 1; Mtb UGM inh: -1; FadD28 FP inh: -2; Mtb hypoxia inh: -17; Rv3671c inh: -5; Mtb FBA confirm: 2; GDH-TPI counter-2: -6

How did CCS(=O)(=O)Nc1ccc(C2=NN(C(=O)c3ccco3)C(c3ccc(C)cc3)C2)cc1 (centres undefined) do in these assays?
Mtb FBA inh: 3; GDH-TPI counter-1: 24; Mtb UGM inh: 1; FadD28 FP inh: -4; Mtb hypoxia inh: -6; Rv3671c inh: -2

What do the screens show for `CCCc1cc(=O)oc2cc(C)cc(OCC(=O)NC3CC3)c12`?
Mtb FBA inh: 93*; GDH-TPI counter-1: 14; Mtb UGM inh: 0; FadD28 FP inh: 1; Mtb hypoxia inh: 0; Rv3671c inh: 2; Mtb FBA confirm: 1; GDH-TPI counter-2: 2

Results for CC1=C(C#N)C(C)C2=C(CC(C)(C)CC2=O)N1 (centres undefined) ?
Mtb FBA inh: 57*; GDH-TPI counter-1: 3; Mtb UGM inh: 0; FadD28 FP inh: -4; Mtb hypoxia inh: 3; Rv3671c inh: -2; Mtb FBA confirm: 71*; GDH-TPI counter-2: 65*
